Dicer inh – inhibitors of Dicer pre-microRNA processing, primary screen, biochemical, cat-ELCCA, chemiluminescence | cat-ELCCA pre-miR-21 Dicer processing; stronger effect = higher value | z-score at 25 µM | Endoribonuclease Dicer (Homo sapiens), Q9UPY3 | actives 6% (n = 47,000); in the data active means z-score above about 3, passing the limit was not always enough;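 further: plate controls were vehicle for no effect and no enzyme for full effect; higher signal means more uncleaved substrate so more Dicer inhibition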
* = called active by the depositor. Only a selection was taken, and hits are over-represented in it overall.

SMILES	Dicer inh
Cc1ccc2c(c1)C(=O)C(O)(c1ccccc1)C(=O)N2 (centres undefined)	-1.3
O=C(CSc1nc2ccccc2nc1N1CCOCC1)NCc1ccco1	3.4*
O=C(NC1CC1)c1cc2n(n1)C(C(F)(F)F)CC(c1ccco1)N2 (centres undefined)	-0.56
COc1cc2c(cc1OC)C(=O)N(Cc1c(Cl)cccc1Cl)CC2	-0.66
CCn1c(C)[n+](CC(O)COc2cccc(OC)c2)c2ccccc21 (centres undefined)	-0.08
CCOC(=O)N/N=C(\C)c1ccc(C)cc1	1.2
COc1ccc2nc(Nc3nc4c(c(=O)[nH]3)CCCC4)nc(C)c2c1	0.91
CC(=O)/C(C=Nc1cc(C)on1)=C(\C)O	-1
CN1CCOC(c2ccccc2)c2ccccc2C1 (centres undefined)	0.53
COC(=O)c1scc(Br)c1OC(=O)c1ccc(Cl)cc1Cl	-0.74
C=CCn1c2ccccc2c2nnc(SCC(=O)Nc3nc(C)c(C(=O)OCC)s3)nc21	4.9*
CCCCN(C)CC(O)Cn1c2ccc(Cl)cc2c2cc(Cl)ccc21 (centres undefined)	-1.6
CCOC(=O)c1ccc(OC(=O)c2ccc(Cl)cc2[N+](=O)[O-])c(Cl)c1	-0.16
Oc1ccccc1/C=N/Nc1nnc2c(n1)[nH]c1ccccc12	3.4*
Cc1nccc(-c2cccc(S(=O)(=O)NCc3c(-c4ccccc4)noc3C)c2)n1	-0.6
CCOCCOC(=O)COc1ccc2c(=O)c(-c3ccc(Cl)cc3)coc2c1	3.5*
Cc1ccc(Cc2c(C)nc(N3CCCC3)[nH]c2=O)cc1	0.86
Clc1ccc(Sc2nc3sccn3c2C=Nc2ccccc2)cc1	0.23
Cn1c(=O)n(CC(=O)O)c(=O)c2c1nc1n2CCCN1c1ccc(Br)cc1	-0.92
CN1CCN2c3ccccc3Cc3ccccc3C2C1 (centres undefined)	-0.38
Cn1c(=O)c2c(nc(N/N=C/c3c(Cl)cccc3Cl)n2Cc2ccccc2)n(C)c1=O	0.52
NC1CCN(c2ncc(C(F)(F)F)cc2Cl)CC1	-0.43
Oc1ccc(Cl)cc1C(c1c[nH]c2ccccc12)c1c[nH]c2ccccc12	4.3*
CC1(C)CC(=O)C2=C(C1)N(c1ccc(S(N)(=O)=O)cc1)C(N)=C(C#N)C2c1ccc(Cl)cc1 (centres undefined)	-1.2
CCN1C(=O)C2(/C(=C(/O)c3ccc(F)cc3)C(=O)C(=O)N2CCCN2CCOCC2)c2ccccc21 (centres undefined)	2.4
SMILES	Dicer inh
CC(=O)OC[C@@H](OC(C)=O)[C@@H](OC(C)=O)[C@@H](OC(C)=O)C(N)=O	-1.8
Cc1cc(C2C(=O)c3ccccc3C2=O)nc2ccccc12	0.53
CCOC(=O)C1=C(N)Oc2cc(O)ccc2C1c1ccccc1 (centres undefined)	0.12
COC(=O)CNC(=O)Cn1cnc2c1c(=O)n(C)c(=O)n2C	2.9
Cc1nc(N2CCN(c3ccccc3)CC2)nc2c1C(=O)CC(C)C2 (centres undefined)	0.21
Cc1ccccc1Cn1c(SC(C)C(=O)O)nc2c1c(=O)n(C)c(=O)n2C (centres undefined)	0.7
CCOC(=O)c1c(C)oc2ccc(OCc3ccc(F)cc3)cc12	0.96
CCOC(=O)/C(C#N)=C/c1ccccc1C	0.5
O=C(O)c1nccnc1C(=O)Nc1ccc2c(c1)OCCCO2	-2.6
Cc1ccc(-c2cc(Cc3cccn3-c3ccc(Cl)cc3)c(=O)[nH]n2)cc1	3.8*
Fc1ccccc1NC(=S)N/N=C/c1cccc2ccccc12	3.4*
Cc1ccc(-c2nnc3c4ccccc4c(C)nn23)cc1S(=O)(=O)NC(C)(C)C	1.1
Brc1ccc(C2Nc3cccc4cccc(c34)N2)cc1	5*
O=C(NC(c1ccccc1)c1ccc2cccnc2c1O)c1ccccc1 (centres undefined)	6*
CCOC(=O)c1c(C)c2c(=O)[nH]cnc2n1-c1ccccc1	-0.11
COc1ccc(OCc2nc3c4c5c(sc4ncn3n2)CCCCC5)cc1	4.2*
N#Cc1cnc(Sc2nc3ccccc3s2)nc1N	-1.3
CSc1sc(Br)c2c1/C(=N/OC(=O)c1ccccc1Cl)CC(C)(C)C2	-0.22
CN1C(=O)CC(NCc2ccc3c(c2)OCO3)C1=O (centres undefined)	-0.41
CCc1ccc(C2C(C#N)=C(C)NC3=C2C(=O)CCC3)cc1 (centres undefined)	0.32
CCOC(=O)C1=C(N)Oc2ccc3ccccc3c2C1c1ccc2c(c1)OCO2 (centres undefined)	-0.89
CSc1ccc(CN2CCN(S(=O)(=O)c3ccc(C)cc3)CC2)cc1	-2.1
C/C(=N\OCC(=O)N=S(C)(=O)c1ccc(C)cc1)c1ccc(Cl)cc1 (centres undefined)	-0.26
Cc1cccc(NC(c2ccc(F)cc2)c2ccc3ccc(C)nc3c2O)n1 (centres undefined)	-0.14
COc1cccc2c1OC(C(C)C)N1N=C(c3ccccc3O)CC21 (centres undefined)	0.12
SMILES	Dicer inh
O=C(Nc1ncn[nH]1)c1cc2ccccc2o1	4.9*
CCc1nnc(NC(=O)c2cc(Br)ccc2Cl)s1	0.34
COc1ccc(C#N)cc1Br	-0.35
Cc1cc2c(NS(=O)(=O)c3cn(C)cn3)cccc2nn1	-1.9
Clc1ccc(CN2CCCN(c3ncnc4scc(-c5ccccc5)c34)CC2)cc1Cl	-0.88
CCCCNC1=CC(=O)CC(C)(C)C1	1.8
Cc1cccc(CN2CCN(CC3CC4C=CC3C4)CC2)c1 (centres undefined)	2.1
CC1(C)CC(=O)c2cnc(NC(=O)c3cccc4ccccc34)nc2C1	-0.79
COc1ccc(O)c(C2=Nc3ccccc3N=C(C(F)(F)F)C2)c1	3.2*
Cc1ccc(-c2c3c(=O)n(C)c(=O)n(C)c3cn2C)cc1	0.83
CCOC(=O)CCc1nc2ccccc2[nH]1	0.58
N#C/C(=C\Nc1ccccc1)S(=O)(=O)c1ccc(Cl)cc1	-4.8
O=S(=O)(Nc1ccccc1Cl)c1ccc(F)cc1	-0.45
CCOC(=O)c1c(C)n(-c2cccc(Br)c2)c2ccc(O)cc12	6.5*
Cc1c(C)c(C)c(CSC2=NCCC2)c(C)c1C	-0.75
O=C1CCCC(O)=C1C=Nc1ccccc1	0.6
CCOC(=O)C(=CNc1nc2ccc(F)cc2s1)C(=O)OCC	0.63
CN1C(=O)C(O)(CC(=O)c2ccc3c(c2)OCO3)c2ccccc21 (centres undefined)	1.8
O=C1c2oc3ccc(Cl)cc3c(=O)c2C(c2ccc(O)cc2)N1Cc1ccccc1 (centres undefined)	1.2
C=C1SC(=Nc2cccc(Cl)c2C)N(C(=O)c2c(F)cccc2F)C12CCCCC2	-1.4
O=C1C=C(NC2Cc3ccccc3C2)CC(c2cccc(Cl)c2)C1 (centres undefined)	-0.95

From PubChem
